Assay results taken from PubChem BioAssay (EPA / NIEHS).
Records with an inconclusive call do not appear. Calls of active or inactive are those of the source. How the source made its calls, unless noted: active means hit-call score of the fitted dose curve at least 0.9, where 1 is the maximum; inconclusive means response in the unintended direction; inactive means score below 0.9.

Experiments:
[1] = biological target: Oxysterols receptor LXR-beta (Homo sapiens) (UniProt P55055); assay: ATG_LXRb_TRANS: Attagene TRANS-FACTORIAL HepG2 Assay for human Liver X Receptor beta (LXRb) (AID 2282981); conditions: HepG2 Attagene TRANS GAL4-LXRb reporter, mRNA
Method in brief: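 HepG2 cells transiently transfected with GAL4-UAS reporter units for chimeric NR-Gal4 proteins, dosed for 24 h. Reporter transcripts measured by RT-PCR and capillary electrophoresis; gain-of-signal fitting relative to DMSO.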

[2] = CCTE_Harrill_HTTr_CellCount_MCF7: CCTE's Cell Proliferation Assessment for the High-Throughput Transcriptomics (HTTr) Platform, Harrill Lab (AID 2284012);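 further: cells exposed to compound for six hours; intended direction is loss of nuclei count meaning fewer cells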
Method in brief: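 MCF7 cells exposed 6 hours to an eight-point dilution series; Hoechst-stained nuclei counted by high-content imaging. Bidirectional curve fitting against DMSO baseline.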

[3] = ATG_ERE_CIS: Attagene CIS-FACTORIAL HepG2 Assay for Estrogen Response Element (ERE) (AID 2282940; active means hit-call score of the fitted dose curve at least 0.9, where 1 is the maximum; inactive means score below 0.9); conditions: HepG2 ERE cis-reporter, Attagene RNA transcript; actives raise or lower the signal
Method in brief: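 After a 24 h chemical treatment, RNA from reporter-transfected HepG2 cells is reverse-transcribed, PCR-amplified and fluorescently labelled. Fragments separated by capillary electrophoresis give reporter signal; DMSO serves as negative control.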

[4] = biological target: Glucocorticoid receptor (Homo sapiens) (UniProt P04150); assay: ATG_GR_TRANS: Attagene TRANS-FACTORIAL HepG2 Assay for human Glucocorticoid Receptor (GR) (AID 2282978); conditions: HepG2 Attagene TRANS GR reporter, mRNA transcription;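 further: activators score as hits since higher reporter transcript over DMSO is fitted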
Method in brief: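 Readout is reporter transcript from a chimeric GR-Gal4 acting on GAL4-UAS in transfected human HepG2 liver cells after 24 h exposure, quantified by RT-PCR and capillary electrophoresis. Activation fitted upward against DMSO.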

[5] = biological target: Oxysterols receptor LXR-alpha (Homo sapiens) (UniProt Q13133); assay: ATG_LXRa_TRANS: Attagene TRANS-FACTORIAL HepG2 Assay for human Liver X Receptor alpha (LXRa) (AID 2282980); conditions: HepG2 Attagene TRANS reporter, LXRa transactivation
Method in brief: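 HepG2 cells were transiently transfected with multiplexed reporter units driven by chimeric LXRa–GAL4 fusion proteins, then dosed for 24 h. Reporter mRNA was quantified by RT-PCR, fluorescent labelling and capillary electrophoresis; gain of signal fitted against DMSO baseline.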

[6] = biological target: Hepatocyte nuclear factor 4-alpha (Homo sapiens) (UniProt P41235); assay: ATG_HNF4a_TRANS: Attagene TRANS-FACTORIAL HepG2 Assay for human Hepatocyte Nuclear Factor 4 alpha (HNF4a) (AID 2282982); conditions: HepG2 HNF4a transactivation reporter, mRNA readout
Method in brief: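 HepG2 cells transiently transfected with HNF4a-Gal4 chimera and GAL4-UAS reporter units, dosed for 24 h. Reporter mRNA measured by RT-PCR, fluorescent primer extension and capillary electrophoresis; gain-of-signal fitted relative to DMSO.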

[7] = biological target: human RAR-related Orphan Receptor gamma (RORg), RORC (gene 6097) (UniProt P51449); assay: ATG_RORg_TRANS: Attagene TRANS-FACTORIAL HepG2 Assay for human RAR-related Orphan Receptor gamma (RORg) (AID 2283011)
Method in brief: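 Readout: reporter transcript induction (RT-PCR, fluorescent primer extension, capillary electrophoresis) after 24 h compound exposure of transiently transfected HepG2 cells carrying a RORg-Gal4 chimera and GAL4-UAS reporters; DMSO served as baseline, with increasing signal fitted.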

[8] = TOX21_p53_BLA_p2_viability: Viability Assessment in the Tox21 HCT-116 p53 Agonism Beta-lactamase Assay, Phase 2 (AID 2283591);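 further: compound exposure lasted 16 h at 37 °C; actives lower the ATP signal meaning cytotoxicity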
Method in brief: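 HCT116 p53-bla cells, 4000/well, dosed after 5 h plating (217-fold dilution of DMSO stocks) and incubated 16 h at 37C. Viability taken as cellular ATP by CellTiter-Glo luminescence after 30 min RT; signal loss marks cytotoxicity.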

[9] = biological target: Cellular tumor antigen p53 (Homo sapiens) (UniProt P04637); assay: TOX21_p53_BLA_p2_ratio: Tox21 HCT-116 p53 Agonism Beta-lactamase Assay, Ratio, Phase 2 (AID 2283592)
Method in brief: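 HCT116 cells carrying a p53-responsive beta-lactamase reporter were plated, incubated 5 h at 37C, then dosed with compounds in DMSO (217-fold dilution) for 16 h. CCF4-AM substrate was added for 2 h at room temperature; the 460/530 nm emission ratio gave gain-of-signal activity relative to DMSO.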

[10] = TOX21_p53_BLA_p4_viability: Viability Assessment in the Tox21 HCT-116 p53 Agonism Beta-lactamase Assay, Phase 4 (AID 2283597);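 further: hits lower the luminescence signal meaning cytotoxicity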
Method in brief: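 HCT116 p53-bla cells (4000/well) rested 5 h at 37C, then received compounds in DMSO (217-fold dilution) for 16 h at 37C, 5% CO2. CellTiter-Glo was added after the CCF4-AM read, and luminescence was read after 30 min at room temperature.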

[11] = biological target: Cellular tumor antigen p53 (Homo sapiens) (UniProt P04637); assay: TOX21_p53_BLA_p5_ratio: Tox21 HCT-116 p53 Agonism Beta-lactamase Assay, Ratio, Phase 5 (AID 2283599)
Method in brief: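 HCT-116 p53-bla cells (4000/well) plated 5 h, dosed with compound (217-fold DMSO dilution) for 16 h at 37 C; CCF4-AM substrate 2 h at room temperature. Activity is the 460/530 nm emission ratio (405 nm excitation), fitted in gain-of-signal direction versus DMSO.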

[12] = biological target: Cellular tumor antigen p53 (Homo sapiens) (UniProt P04637); assay: TOX21_p53_BLA_p4_ratio: Tox21 HCT-116 p53 Agonism Beta-lactamase Assay, Ratio, Phase 4 (AID 2283601)
Method in brief: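 HCT-116 p53 beta-lactamase reporter cells (4000/well) preincubated 5 h, then compound (217-fold dilution of DMSO stock) for 16 h at 37C. CCF4-AM substrate added 2 h at room temperature; 460/530 nm emission ratio fitted upward versus DMSO.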

[13] = ACEA_ER_AUC_viability: ACEA Biosciences xCELLigence Real-Time Cell Analysis on Estrogen Receptor Agonism for Viability (AID 2283782);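 further: continuous compound exposure with impedance area under curve over 80 h; hit means loss of impedance signal meaning reduced cell growth or viability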
Method in brief: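 T47D cells preconditioned in phenol red-free RPMI with charcoal-stripped FBS, then dosed with 8-point 1:4 series from 100 uM (up to 0.5% DMSO). Impedance monitored up to ~80 h; area-under-curve loss versus DMSO taken as viability.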

[14] = biological target: human RAR-related Orphan Receptor beta (RORb), RORB (gene 6096) (UniProt Q92753); assay: ATG_RORb_TRANS: Attagene TRANS-FACTORIAL HepG2 Assay for human RAR-related Orphan Receptor beta (RORb) (AID 2283010)
Method in brief: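 HepG2 cells transiently transfected with GAL4-UAS reporter units expressing chimeric NR-Gal4 protein; reporter mRNA measured 24 h after dosing by RT-PCR, 6-FAM labelling and capillary electrophoresis. Gain-of-signal fitted relative to DMSO baseline.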

[15] = ATG_XTT_Cytotoxicity: Cytotoxicity Assessment in the Attagene TRANS-FACTORIAL HepG2 Assay (AID 2283584)
Method in brief: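 HepG2 human liver cells, transiently transfected with multiple GAL4-UAS reporter units, were dosed and read at 24 h by XTT as cell number. Loss of signal was fitted relative to DMSO negative control baseline.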

[16] = biological target: Cellular tumor antigen p53 (Homo sapiens) (UniProt P04637); assay: TOX21_p53_BLA_p3_ratio: Tox21 HCT-116 p53 Agonism Beta-lactamase Assay, Ratio, Phase 3 (AID 2283596)
Method in brief: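 HCT116 p53-bla cells (4000/well) given compound in DMSO (217-fold dilution) after 5 h, incubated 16 h at 37C. CCF4-AM substrate 2 h at room temperature; 460/530 nm emission ratio, gain fitted against DMSO.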

[17] = TOX21_p53_BLA_p3_viability: Viability Assessment in the Tox21 HCT-116 p53 Agonism Beta-lactamase Assay, Phase 3 (AID 2283593);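 further: cells exposed to compound for 16 h before reading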
Method in brief: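 HCT116 cells, 4000/well, dosed 5 h after plating by pin transfer (217-fold dilution from DMSO stock) and incubated 16 h at 37C, 5% CO2. Viability read as ATP luminescence with CellTiter-Glo after 30 min at room temperature.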

[18] = biological target: Nuclear receptor subfamily 1 group I member 3 (Homo sapiens) (UniProt Q14994); assay: ATG_CAR_TRANS: Attagene TRANS-FACTORIAL HepG2 Assay for human Constitutive Androstane Receptor (CAR) (AID 2282969); conditions: HepG2 Attagene TRANS-FACTORIAL CAR reporter;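 further: activators raise reporter mRNA above DMSO so AC50 marks induction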
Method in brief: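 HepG2 cells transiently transfected with GAL4-UAS reporter units; TRANS format reads activity of exogenous chimeric NR-Gal4 protein. After 24 h dosing, reporter mRNA quantified by RT-PCR, 6-FAM labelling and capillary electrophoresis; gain of signal fitted against DMSO.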

[19] = biological target: Bile acid receptor (Homo sapiens) (UniProt Q96RI1); assay: ATG_IR1_CIS: Attagene CIS-FACTORIAL HepG2 Assay for human Nuclear Receptor Subfamily 1 Group H Member 4 (NR1H4), IR1 submotif (AID 2282946; active means hit-call score of the fitted dose curve at least 0.9, where 1 is the maximum; inactive means score below 0.9); conditions: IR1 reporter transcription, actives raise or lower the signal
Method in brief: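 HepG2 cells transiently transfected with multiple cis-promoter-driven reporter units to measure endogenous transcription factor activity; 24 h exposure. Reporter mRNA read by RT-PCR, FAM labelling, HpaI digestion and capillary electrophoresis. Bidirectional fit versus DMSO.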

[20] = biological target: human Peroxisome Proliferator-activated Receptor delta (PPARd), PPARD (gene 5467) (UniProt Q03181); assay: ATG_PPARd_TRANS: Attagene TRANS-FACTORIAL HepG2 Assay for human Peroxisome Proliferator-activated Receptor delta (PPARd) (AID 2283002)
Method in brief: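 Read-out: reporter mRNA induction, quantified by fluorescent RT-PCR products resolved by capillary electrophoresis. Human HepG2 liver cells carried transiently transfected Gal4-UAS reporter constructs with chimeric NR-Gal4 fusions. Cells were dosed for 24 h; DMSO served as baseline.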

Measured: AC50

Chain of Nuclear receptor subfamily 1 group I member 3 (Homo sapiens) (Q14994 whole entry, looked up, the tested form may be a part): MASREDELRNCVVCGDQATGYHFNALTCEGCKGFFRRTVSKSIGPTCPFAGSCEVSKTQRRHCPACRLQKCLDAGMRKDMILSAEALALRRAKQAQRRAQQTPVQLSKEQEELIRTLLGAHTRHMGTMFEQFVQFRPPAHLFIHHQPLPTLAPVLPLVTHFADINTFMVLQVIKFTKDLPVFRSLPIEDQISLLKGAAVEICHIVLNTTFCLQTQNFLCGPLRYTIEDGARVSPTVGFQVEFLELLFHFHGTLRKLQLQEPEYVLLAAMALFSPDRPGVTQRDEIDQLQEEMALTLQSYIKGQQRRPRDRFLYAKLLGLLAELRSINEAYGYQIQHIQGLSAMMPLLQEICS
Chain of Cellular tumor antigen p53 (Homo sapiens) (P04637 whole entry, looked up): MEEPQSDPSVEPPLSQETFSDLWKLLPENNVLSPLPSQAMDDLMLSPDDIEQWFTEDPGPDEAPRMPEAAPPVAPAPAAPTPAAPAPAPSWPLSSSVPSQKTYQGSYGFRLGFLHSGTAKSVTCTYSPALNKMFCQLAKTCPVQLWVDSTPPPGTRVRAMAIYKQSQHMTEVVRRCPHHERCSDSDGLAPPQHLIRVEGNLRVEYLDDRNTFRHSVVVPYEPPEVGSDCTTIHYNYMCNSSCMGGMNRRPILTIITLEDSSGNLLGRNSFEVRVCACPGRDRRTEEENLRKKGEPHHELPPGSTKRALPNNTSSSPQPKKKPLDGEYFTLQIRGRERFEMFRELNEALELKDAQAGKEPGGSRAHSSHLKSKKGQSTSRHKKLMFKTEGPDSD
Chain of Hepatocyte nuclear factor 4-alpha (Homo sapiens) (P41235 whole entry, looked up, the tested form may be a part): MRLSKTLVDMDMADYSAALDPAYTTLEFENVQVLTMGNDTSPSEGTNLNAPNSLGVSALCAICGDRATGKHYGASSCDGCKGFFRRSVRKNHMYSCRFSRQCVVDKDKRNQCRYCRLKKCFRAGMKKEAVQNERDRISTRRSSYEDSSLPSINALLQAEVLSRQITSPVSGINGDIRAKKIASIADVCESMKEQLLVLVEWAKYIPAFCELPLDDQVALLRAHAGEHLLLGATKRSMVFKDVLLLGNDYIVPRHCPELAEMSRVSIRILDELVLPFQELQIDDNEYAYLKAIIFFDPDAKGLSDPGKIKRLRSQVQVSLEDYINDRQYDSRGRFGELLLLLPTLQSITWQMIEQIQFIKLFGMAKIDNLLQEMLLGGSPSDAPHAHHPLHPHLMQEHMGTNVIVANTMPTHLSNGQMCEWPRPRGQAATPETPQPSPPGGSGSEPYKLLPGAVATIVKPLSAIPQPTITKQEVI
Chain of Glucocorticoid receptor (Homo sapiens) (P04150 whole entry, looked up, the tested form may be a part): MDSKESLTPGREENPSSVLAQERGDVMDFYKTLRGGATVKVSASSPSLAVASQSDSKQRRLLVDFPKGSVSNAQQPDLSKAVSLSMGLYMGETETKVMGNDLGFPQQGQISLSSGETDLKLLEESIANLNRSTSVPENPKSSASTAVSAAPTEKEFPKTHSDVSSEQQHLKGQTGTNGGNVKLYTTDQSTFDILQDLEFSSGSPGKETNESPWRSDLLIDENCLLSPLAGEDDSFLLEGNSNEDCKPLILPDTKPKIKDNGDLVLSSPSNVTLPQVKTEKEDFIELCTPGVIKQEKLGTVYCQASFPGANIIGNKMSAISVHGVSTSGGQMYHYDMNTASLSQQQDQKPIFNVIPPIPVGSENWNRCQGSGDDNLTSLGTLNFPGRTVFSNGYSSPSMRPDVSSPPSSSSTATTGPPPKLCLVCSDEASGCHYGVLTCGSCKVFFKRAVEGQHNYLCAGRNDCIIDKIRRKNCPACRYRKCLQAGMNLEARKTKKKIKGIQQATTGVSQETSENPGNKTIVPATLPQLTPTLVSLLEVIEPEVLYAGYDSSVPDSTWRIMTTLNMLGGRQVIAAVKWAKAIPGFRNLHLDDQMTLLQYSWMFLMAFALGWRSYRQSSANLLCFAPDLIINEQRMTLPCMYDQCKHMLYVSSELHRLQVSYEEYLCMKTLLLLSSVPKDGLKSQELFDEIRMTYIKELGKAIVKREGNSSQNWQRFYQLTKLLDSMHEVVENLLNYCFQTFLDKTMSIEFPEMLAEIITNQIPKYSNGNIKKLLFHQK
Chain of human RAR-related Orphan Receptor beta (RORb), RORB (gene 6096) (Q92753 whole entry, looked up, the tested form may be a part): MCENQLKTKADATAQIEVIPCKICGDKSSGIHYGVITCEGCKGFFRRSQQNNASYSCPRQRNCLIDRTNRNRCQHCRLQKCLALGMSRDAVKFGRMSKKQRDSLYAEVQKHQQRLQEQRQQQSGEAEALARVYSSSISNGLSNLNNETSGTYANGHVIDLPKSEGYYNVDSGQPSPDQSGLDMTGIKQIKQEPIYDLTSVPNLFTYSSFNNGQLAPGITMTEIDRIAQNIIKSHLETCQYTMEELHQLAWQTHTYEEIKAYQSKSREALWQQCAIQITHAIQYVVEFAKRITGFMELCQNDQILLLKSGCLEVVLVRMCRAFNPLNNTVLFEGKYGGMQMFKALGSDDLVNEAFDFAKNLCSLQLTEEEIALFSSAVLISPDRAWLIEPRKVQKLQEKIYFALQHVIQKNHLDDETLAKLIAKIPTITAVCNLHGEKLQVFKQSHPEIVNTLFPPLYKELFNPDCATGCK
Chain of human RAR-related Orphan Receptor gamma (RORg), RORC (gene 6097) (P51449 whole entry, looked up, the tested form may be a part): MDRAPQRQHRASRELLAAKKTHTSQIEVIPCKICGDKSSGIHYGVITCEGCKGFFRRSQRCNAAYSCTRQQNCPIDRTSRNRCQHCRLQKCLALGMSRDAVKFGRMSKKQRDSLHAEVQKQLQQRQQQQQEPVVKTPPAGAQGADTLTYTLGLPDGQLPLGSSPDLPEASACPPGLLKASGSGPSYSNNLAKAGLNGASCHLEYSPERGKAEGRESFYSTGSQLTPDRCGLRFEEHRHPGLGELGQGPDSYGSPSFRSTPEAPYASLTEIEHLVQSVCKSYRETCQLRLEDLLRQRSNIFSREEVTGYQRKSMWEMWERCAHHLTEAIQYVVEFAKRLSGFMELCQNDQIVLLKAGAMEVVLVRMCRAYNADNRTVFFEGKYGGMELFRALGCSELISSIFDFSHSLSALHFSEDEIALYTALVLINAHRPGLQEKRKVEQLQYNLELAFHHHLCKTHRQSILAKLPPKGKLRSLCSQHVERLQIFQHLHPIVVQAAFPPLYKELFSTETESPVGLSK
Chain of Oxysterols receptor LXR-alpha (Homo sapiens) (Q13133 whole entry, looked up, the tested form may be a part): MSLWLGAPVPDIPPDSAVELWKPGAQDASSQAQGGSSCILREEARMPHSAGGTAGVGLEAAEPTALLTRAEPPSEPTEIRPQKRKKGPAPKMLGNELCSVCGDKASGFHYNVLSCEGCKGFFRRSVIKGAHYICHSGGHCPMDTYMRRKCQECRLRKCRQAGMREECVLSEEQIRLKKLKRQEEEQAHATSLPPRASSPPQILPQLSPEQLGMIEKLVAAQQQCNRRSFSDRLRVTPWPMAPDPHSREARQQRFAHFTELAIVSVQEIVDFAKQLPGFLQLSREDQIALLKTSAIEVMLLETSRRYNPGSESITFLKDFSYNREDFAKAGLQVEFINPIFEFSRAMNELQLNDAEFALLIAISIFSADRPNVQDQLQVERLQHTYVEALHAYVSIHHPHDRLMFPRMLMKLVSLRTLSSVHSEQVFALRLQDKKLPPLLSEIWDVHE
Chain of Oxysterols receptor LXR-beta (Homo sapiens) (P55055 whole entry, looked up, the tested form may be a part): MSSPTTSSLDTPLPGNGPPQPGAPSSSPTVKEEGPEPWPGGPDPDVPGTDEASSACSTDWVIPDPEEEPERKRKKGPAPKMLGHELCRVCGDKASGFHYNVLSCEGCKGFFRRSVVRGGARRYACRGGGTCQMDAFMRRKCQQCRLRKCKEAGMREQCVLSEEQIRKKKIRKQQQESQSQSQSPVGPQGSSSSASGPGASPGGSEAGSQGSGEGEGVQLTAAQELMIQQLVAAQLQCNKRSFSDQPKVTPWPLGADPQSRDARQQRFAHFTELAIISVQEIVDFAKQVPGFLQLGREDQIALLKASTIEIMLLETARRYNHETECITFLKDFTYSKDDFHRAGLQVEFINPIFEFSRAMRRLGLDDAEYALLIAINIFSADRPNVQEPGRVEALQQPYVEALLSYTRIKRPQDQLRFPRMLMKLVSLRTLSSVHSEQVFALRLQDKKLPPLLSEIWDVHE
Chain of human Peroxisome Proliferator-activated Receptor delta (PPARd), PPARD (gene 5467) (Q03181 whole entry, looked up, the tested form may be a part): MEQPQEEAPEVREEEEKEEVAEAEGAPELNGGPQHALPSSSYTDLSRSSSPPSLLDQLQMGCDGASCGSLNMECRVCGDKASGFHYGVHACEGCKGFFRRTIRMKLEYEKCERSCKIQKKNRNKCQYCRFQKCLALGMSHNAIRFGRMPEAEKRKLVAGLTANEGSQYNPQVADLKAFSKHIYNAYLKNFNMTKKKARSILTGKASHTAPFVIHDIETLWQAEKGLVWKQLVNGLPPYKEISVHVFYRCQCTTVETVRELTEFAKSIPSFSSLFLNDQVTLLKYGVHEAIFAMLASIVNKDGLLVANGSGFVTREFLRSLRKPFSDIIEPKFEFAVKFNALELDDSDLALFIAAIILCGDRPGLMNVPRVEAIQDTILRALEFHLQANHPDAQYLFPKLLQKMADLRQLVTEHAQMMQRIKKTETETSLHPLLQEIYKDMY
Chain of Bile acid receptor (Homo sapiens) (Q96RI1 whole entry, looked up): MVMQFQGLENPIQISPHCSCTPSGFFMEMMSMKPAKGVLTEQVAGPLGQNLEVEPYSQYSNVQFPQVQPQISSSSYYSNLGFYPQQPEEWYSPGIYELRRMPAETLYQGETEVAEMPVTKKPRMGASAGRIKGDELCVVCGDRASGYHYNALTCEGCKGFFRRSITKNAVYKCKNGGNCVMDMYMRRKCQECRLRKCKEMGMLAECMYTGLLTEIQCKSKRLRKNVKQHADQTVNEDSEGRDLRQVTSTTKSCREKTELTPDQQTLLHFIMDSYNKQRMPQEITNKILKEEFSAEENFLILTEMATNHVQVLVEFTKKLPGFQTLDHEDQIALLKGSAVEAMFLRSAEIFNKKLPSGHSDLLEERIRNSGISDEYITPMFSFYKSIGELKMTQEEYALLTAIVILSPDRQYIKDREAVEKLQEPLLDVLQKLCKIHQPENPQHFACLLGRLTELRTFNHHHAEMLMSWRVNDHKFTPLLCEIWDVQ

O=S(=O)(O)O
inactive: [1] | [2]

CN(C)CCC#N
inactive: [3] | [4] | [5] | [1] | [6] | [7] | [8] | [9] | [10] | [11] | [12] | [13]

C=C(Cl)CCl
inactive: [3] | [4] | [5] | [1] | [14] | [7] | [15] | [9] | [16] | [10] | [11] | [12]

C[C@]12CCC(=O)C(O)=C1CC[C@@H]1[C@@H]2CC[C@]2(C)C(=O)CC[C@@H]12
active: [3] 16.8 µM
inactive: [4] | [5] | [1] | [15] | [8] | [9] | [17] | [12] | [2]

ClCC(Cl)Cl
inactive: [3] | [18] | [7] | [15] | [8] | [9] | [11] | [12]

COC(=O)c1ccccc1S(=O)(=O)NC(=O)Nc1nc(C)cc(C)n1
inactive: [4] | [5] | [14] | [2]

Nc1ccccc1C(=O)OCCc1ccccc1
inactive: [18] | [4] | [5] | [1] | [6] | [14] | [7] | [15] | [8] | [9] | [17] | [16] | [10] | [11] | [12]

Cc1ccc(N(SC(F)(Cl)Cl)S(=O)(=O)N(C)C)cc1
active: [10] 87.1 µM | [12] 44.8 µM
inactive: [19] | [5] | [6] | [20] | [8] | [9] | [16] | [11] | [2]

CCOP(O)OCC
inactive: [6] | [20] | [15]

CCC(C)(C)O
inactive: [3] | [18] | [4] | [7] | [13] | [2]
